# Data published in PubChem BioAssay (NCATS).
# Records with an inconclusive call do not appear. Active and inactive are the calls of the source. Unless noted, calls come from the whole dose curve; as a rule, active = well fitted inhibition curve with a large enough effect; inconclusive = small, poorly fitted or top-dose-only effect; inactive = no such curve, though single readings can be large or run the other way.
# Experiment: High-throughput drug toxicity screening in the BPDCN cell line Cal-1 (AID 1224825; call rule not given here)
# Conditions: Cal-1 BPDCN cell viability, qHTS; at 45.8 µM (top of the series)
# Procedure, shortened: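 CellTiter-Glo luminescence after 48 h compound exposure; percent activity scaled with DMSO as 100% and bortezomib (9.2 uM final) as 0%. Cal-1 cells seeded at 500/well in RPMI, 10% FBS, no phenol red.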
row,Structure (SMILES),viability (% of control) [%]
1,CC(=Cc1csc(C)n1)[C@@H]1C[C@H]2O[C@@H]2CCC[C@H](C)[C@@H](O)[C@@H](C)C(=O)C(C)(C)[C@@H](O)CC(=O)O1,26.8
2,CC(=O)O[C@@]12CO[C@H]1C[C@H](O)[C@@]1(C)C(=O)[C@H](O)C3=C(C)[C@@H](O)C[C@@](O)([C@@H](OC(=O)c4ccccc4)[C@@H]21)C3(C)C,20.6
3,CC(C)[C@]12O[C@@H]1[C@@H]1O[C@]13[C@]1(O[C@H]1C[C@@H]1C4=C(CC[C@@]13C)C(=O)OC4)[C@H]2O,2.1
4,C[C@H]1CCCC=CC2C[C@H](O)C[C@@H]2[C@H](O)C=CC(=O)O1 (some centres not stated),4
5,COC1=C[C@@H]2[C@@H]3Cc4ccc(OC)c(O)c4[C@]2(CCN3C)CC1=O,12.3
6,COc1cccc2c1[C@]13CCN(CC4CC4)[C@H](C2)[C@]1(OC)CCC(=O)C3,111
7,C[C@]12CC[C@H](O)CC1=CC[C@H]1[C@H]3CCC(=O)[C@@]3(C)CC[C@@H]12,104
8,O=c1[nH]c2ccc(Cl)cc2c(N[C@@H]2CN3CCC2CC3)c1-c1nc2ccccc2[nH]1,2.3

# Experiment: qHTS assay for measurement of the activity of small molecule inhibitors on Zika virus induced Caspase-3 activity in human iPSC derived neural progenitor cells (hNPCs) (AID 1224857); note: % of control where 0% means no effect; nearly all actives have a fitted effect of over 65% in size
# Conditions: hNPCs ZIKV-induced caspase-3/7, Caspase-Glo luminescence, 6 h; series mostly up to 45.7 µM; activity change, negative = inhibition: at the top concentration
# Procedure, shortened: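 Human iPSC-derived neural progenitor cells pretreated 1 hr with compounds, then infected with Zika virus (2 FFU/cell) for 6 hours at 37 C. Caspase-3/7 measured by Caspase-Glo luminescence; % inhibition calculated from induction scaled to uninfected (0%) and infected (100%) wells.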
Structure (SMILES),"activity change, negative = inhibition",Potency
CC(=O)OCC1=C(C(=O)O)N2C(=O)[C@@H](N)[C@@H]2SC1,-31.4% (inactive),–
CN[C@@H]1Cc2cccc3[nH]c(=O)n(c23)C1,-12.6% (inactive),–
COc1ccc2c(c1)[C@]13CCCCC1C(C2)N(C)CC3 (some centres not stated),42.4% (inactive),–
C[C@H]([C@H](O)CCC(C)(C)O)[C@H]1CC[C@@]2(O)C3=CC(=O)[C@@H]4C[C@@H](O)[C@@H](O)C[C@]4(C)[C@@H]3CC[C@]12C,13.1% (inactive),–
COC(=O)[C@@H](N)CCCN=C(N)N[N+](=O)[O-],–,inactive
C[C@@H]1CC[C@@]2(OC1)O[C@H]1C[C@H]3[C@@H]4CC=C5C[C@@H](O[C@@H]6O[C@H](CO)[C@@H](O[C@@H]7O[C@@H](C)[C@H](O)[C@@H](O)[C@@H]7O)[C@H](O)[C@@H]6O[C@@H]6O[C@@H](C)[C@H](O)[C@@H](O)[C@@H]6O)CC[C@]5(C)[C@@H]4CC[C@]3(C)[C@@H]1[C@H]2C,-12.6% (inactive),–
C[C@]12Cc3cn[nH]c3C[C@@H]1CC[C@@H]1[C@H]2CC[C@@]2(C)[C@H]1CC[C@]2(C)O,20.8% (inactive),–
C[C@@H]1CC[C@H]2[C@@H](C)C(=O)O[C@@H]3O[C@@]4(C)CC[C@H]1[C@]32OO4,-28.7% (inactive),–
COC[C@H]1OC(=O)c2coc3c2[C@@]1(C)C1=C(C3=O)[C@@H]2CC[C@H](O)[C@@]2(C)C[C@@H]1OC(C)=O,-13.3% (inactive),–
C[C@]12CC[C@@H]3[C@@H](CCC4=CC(=O)CC[C@@H]43)[C@@H]1CC[C@@H]2OC(=O)CCc1ccccc1,125% (inactive),–
COc1cc([C@@H]2c3cc4c(cc3[C@@H](O)C3COC(=O)C32)OCO4)cc(OC)c1O (some centres not stated),156% (inactive),–
O=c1cccc2n1CC1CNC[C@H]2C1,24.2% (inactive),–
C[C@@H]1O[C@@H](O[C@@H]2C=C3CC[C@@H]4[C@@H](CC[C@]5(C)[C@H](c6ccc(=O)oc6)CC[C@@]45O)[C@@]3(C)CC2)[C@H](O)[C@H](O)[C@H]1O,-18.7% (inactive),–
CC(C)(O)C=CC(=O)[C@](C)(O)[C@H]1[C@H](O)C[C@]2(C)[C@@H]3CC=C4[C@@H](C=C(O)C(=O)C4(C)C)[C@]3(C)C(=O)C[C@@]12C,-1.36% (inactive),–
Cc1ccccc1-n1c(Cn2ncc3c(N)ncnc32)nc2cccc(C)c2c1=O,-7.6% (inactive),–
Cc1[nH]nc2ccc(-c3cncc(OC[C@@H](N)Cc4c[nH]c5ccccc45)c3)cc12,30.9% (inactive),–
Clc1ccccc1C(c1ccccc1)(c1ccccc1)n1cccn1,10.4% (inactive),–
C#C[C@]1(O)C=C[C@@H]2[C@@H]3CCC4=CC(=O)CC[C@@H]4[C@H]3CC[C@@]21CC,4.88% (inactive),–
CN(C)[C@@H]1C(=O)C(C(N)=O)=C(O)[C@@]2(O)C(=O)C3=C(O)c4c(O)cccc4[C@@](C)(O)[C@H]3[C@H](O)[C@@H]12,-2.39% (inactive),–
C[C@]12CC[C@H]3[C@@H](CCC4=CC(=O)CC[C@@]43C)[C@H]1CC[C@H]2OC(=O)CCC1CCCC1,173% (inactive),–
CC(=Cc1csc(C)n1)[C@@H]1C[C@H]2O[C@]2(C)CCC[C@H](C)[C@@H](O)[C@@H](C)C(=O)C(C)(C)[C@@H](O)CC(=O)O1,6.99% (inactive),–
COCC1(CO)C(=O)C2CCN1CC2 (configuration not stated),-8.5% (inactive),–
O=C(N[C@H]1CN2CCC1CC2)c1ccc(Cl)cc1,–,inactive
C[C@@H]1[C@H](O)[C@@H](C)C=CC=CCCC=CC=CC=CC=C[C@H](O[C@H]2O[C@@H](C)[C@H](O)[C@@H](N)[C@@H]2O)CC2O[C@](O)(C[C@@H](O)[C@H](O)CC[C@@H](O)C[C@@H](O)C[C@@H](O)CC(=O)O[C@H]1C)C[C@H](O)[C@H]2C(=O)O,-7.87% (inactive),–
